Rows were chosen to be rich in hits. Some 4.7% of all compounds tested hit in one or more screens of this group.
HSP90 refold inh – inhibitors of HSP90 luciferase refolding in rabbit reticulocyte lysate; luciferase refolding luminescence, 3 h; inhibition, % at 5.6 µM; 290,000 tested, 0.91% active;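 active = inhibition above the screen-wide mean plus 3 SD, computed separately per campaign, cut at about 16% in these data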;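 note: inhibitors lower the luminescence because luciferase stays unfolded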
LMP1 NFkB inh – reduces LMP1-driven NF-kappaB luciferase signal; LMP1-induced NF-kappaB luciferase reporter cells, luminescence; inhibition, % at 12.5 µM; 350,000 tested, 0.69% active; AID 504558; in the data active = inhibition above about 41%; inconclusive = no clear call, values can overlap the other calls
HSF-1 act – increases HSF-1 driven luciferase reporter signal; NIH3T3-HGL HSF-1 luciferase reporter, MG132, 8 h; 100% = twice DMSO control signal; 300,000 tested, 1.7% active; activation, % at 9 µM;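 active = mean replicate activation of at least 50% with a set share of replicates each reaching 50%; inconclusive = only one of those two conditions met; inactive = mean below 50% and too few replicates reaching it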
HSF1 inh – HSF1 inhibition | NIH3T3-HGL HSE-luciferase, MG132-induced, luminescence 8 h; hits give low values | activity change, negative = inhibition, % at 7.5 µM (by protocol) | 300,000 tested, 0.77% active;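 active = more than half of replicate wells show activity change below -50%, luminescence cut by over half; inconclusive = some wells, but at most half, below -50%; inactive = no replicate well below -50%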;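 note: luciferase reports HSF-1 transcriptional activity via heat shock element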
TWEAK Fn14 block – inhibitors of TWEAK-Fn14 interaction signaling. TWEAK-stimulated Fn14 reporter cells, luciferase luminescence, 8 h. AID 1159606. 360,000 tested, 2% active. inhibition, % at 10 µM; in the data active = inhibition above about 50%
TROY NFkB inh – blocks TROY-dependent signaling in reporter cells; 360,000 tested, 0.98% active; AID 1347056; Q293 LMP1-TROYcd NF-kB luciferase reporter, 4 h; inhibition, % at 10 µM;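 active = compounds whose plate-normalised and pattern-corrected inhibition of the luciferase reporter signal at the single screening dose is 50% or more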
HSP90 confirm – HSP90 inhibition, confirmation assay. rabbit reticulocyte lysate, luciferase refolding luminescence, 3 h. inhibition, % at 5.9 µM. AID 1846. 2,300 tested, 64% active. shares compounds with HSP90 refold inh; in the data active = inhibition above about 18%
FLuc counter – firefly luciferase inhibition, HSP90 counter-screen. shares compounds with HSP90 refold inh. 2,300 tested, 48% active. purified native firefly luciferase, luminescence. inhibition, % at 5.9 µM;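 active = inhibition above the mean inhibition of all tested sample wells plus 3 SD, cut at about 10% in these data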
Target sequence (P08659 whole entry, looked up): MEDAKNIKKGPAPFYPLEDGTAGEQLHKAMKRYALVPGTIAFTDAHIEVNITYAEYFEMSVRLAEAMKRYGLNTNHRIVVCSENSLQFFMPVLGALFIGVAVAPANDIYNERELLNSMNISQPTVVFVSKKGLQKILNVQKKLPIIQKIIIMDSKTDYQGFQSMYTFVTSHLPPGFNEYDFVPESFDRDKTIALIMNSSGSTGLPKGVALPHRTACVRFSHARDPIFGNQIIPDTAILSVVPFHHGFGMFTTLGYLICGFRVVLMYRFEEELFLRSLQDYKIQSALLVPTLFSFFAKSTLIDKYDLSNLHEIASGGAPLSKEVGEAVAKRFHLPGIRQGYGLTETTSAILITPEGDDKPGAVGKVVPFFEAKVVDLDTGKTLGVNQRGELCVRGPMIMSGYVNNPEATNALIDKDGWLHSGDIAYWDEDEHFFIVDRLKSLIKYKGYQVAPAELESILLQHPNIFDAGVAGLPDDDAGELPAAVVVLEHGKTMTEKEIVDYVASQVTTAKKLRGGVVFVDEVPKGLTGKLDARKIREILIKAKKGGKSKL
Of the large screens only hits and unclear results are named; the others gave an inactive call (follow-up assays come after a bar, where shown).

COCCNc1nc(Oc2cccc(F)c2)c2sccc2n1	none (no result: HSP90 refold inh, LMP1 NFkB inh, HSF-1 act, HSF1 inh)
Cc1cc(C(=O)COC(=O)c2cccn2C)c(C)n1Cc1ccco1	HSP90 refold inh 40.2, TWEAK Fn14 block 74.2, TROY NFkB inh 75.7 | HSP90 confirm 65.8 | FLuc counter 65.6
Nc1nc2ccccc2n1C(=O)c1ccc(F)cc1	HSP90 refold inh 39.8, TWEAK Fn14 block 61.0 | HSP90 confirm 53.8 | FLuc counter 35.4
O=C(O)c1ccc(N/N=C/c2ccc(OC(=O)c3cccc(Cl)c3)cc2)cc1	HSP90 refold inh 43, LMP1 NFkB inh 61, HSF1 inh inconclusive, TROY NFkB inh 53 | HSP90 confirm 85 | FLuc counter inactive
C/C(=N\Nc1ccc(Cl)c(C(=O)O)c1)c1ccc[nH]1	HSP90 refold inh 34.7 | HSP90 confirm 22.4 | FLuc counter inactive
CC(=O)N(CCC(Cc1ccccc1)c1ccco1)Cc1ccco1 (stereo not given)	HSP90 refold inh 21.9 (no result: HSF-1 act, HSF1 inh) | HSP90 confirm inactive | FLuc counter inactive
O=C(Nc1ccccc1F)c1ccc2sc([C@@H]3O[C@H](CO)[C@H](O)[C@H](O)[C@H]3O)nc2c1	none (no result: HSP90 refold inh, LMP1 NFkB inh, HSF-1 act, HSF1 inh)
Cc1cnc(NC(=O)COc2ccccc2Cl)s1	HSP90 refold inh 58, LMP1 NFkB inh 66, TWEAK Fn14 block 96, TROY NFkB inh 59 | HSP90 confirm 79 | FLuc counter 78
NC1=NS(=O)(=O)NC1c1cccc(Cl)c1 (stereo not given)	HSP90 refold inh 22.4, TWEAK Fn14 block 82.1 | HSP90 confirm inactive | FLuc counter inactive
O=S1(=O)CC(N2CCN(c3ccccn3)CC2)CN1C1CCCCC1 (stereo not given)	none (no result: HSP90 refold inh, LMP1 NFkB inh, HSF-1 act, HSF1 inh)
CCc1cc(=O)oc2cc(OCc3ccc(C(=O)O)o3)ccc12	HSP90 refold inh 27 | HSP90 confirm 33 | FLuc counter inactive
CC1=C(C(=O)OCc2ccccc2)C(c2ccc(C)cc2)NC(=O)N1 (stereo not given)	none (no result: HSP90 refold inh, HSF-1 act, HSF1 inh)
CCc1nc2c(OCc3c(C)noc3C)cccn2c1N(C=O)Cc1ccccc1	none (no result: HSP90 refold inh, LMP1 NFkB inh, HSF-1 act, HSF1 inh)
Oc1c(C=NCc2ccncc2)sc2ccccc12	HSP90 refold inh 21.0 (no result: LMP1 NFkB inh, TWEAK Fn14 block, TROY NFkB inh) | HSP90 confirm inactive | FLuc counter inactive
Cn1c(=O)c2c(ncn2CCC(=O)N/N=C/c2ccccc2)n(C)c1=O	none
COc1cccc(NC(=O)C2(C)CCCN2C(=O)C(C)C)c1OC (stereo not given)	none (no result: HSP90 refold inh, LMP1 NFkB inh, HSF-1 act, HSF1 inh)
COc1ccc2nc(Nc3ccc4c(c3)OCO4)sc2c1	none
CC(C)(C)NC(=O)CN(c1cccc([N+](=O)[O-])c1)S(=O)(=O)c1ccccc1	HSP90 refold inh 23.3 | HSP90 confirm inactive | FLuc counter inactive
CC(=O)N(C1=C(N2CCOCC2)C(=O)c2ccccc2C1=O)c1ccc(C(=O)O)cc1	HSP90 refold inh 24.3 | HSP90 confirm inactive | FLuc counter inactive
CCn1c(C)nc2cc(C(=O)NNC(=S)Nc3ccccc3)ccc21	HSP90 refold inh 34.1, HSF1 inh -67.0, TWEAK Fn14 block 70.6, TROY NFkB inh 77.7 | HSP90 confirm 31.6 | FLuc counter 26.7
OCCN(CCO)c1ccc2ccccc2c1	none
O=C(COc1cccc2ccccc12)NNC(=O)C1CCCO1 (stereo not given)	none
CNC(=S)N/N=C/c1ccc(-c2cccc(C(=O)O)c2)o1	HSP90 refold inh 26, HSF1 inh -60 | HSP90 confirm inactive | FLuc counter inactive
Nc1cccc(-c2cc3ccccc3oc2=O)c1	HSP90 refold inh 44, TWEAK Fn14 block 60, TROY NFkB inh 67 | HSP90 confirm 35 | FLuc counter inactive
C/C(=N/Nc1ccc(C(=O)O)cc1)c1ccc(O)c(O)c1O	HSP90 refold inh 29 | HSP90 confirm 54 | FLuc counter 45
O=C1CCCN1C1CCN(Cc2ccccc2)S(=O)(=O)N1 (stereo not given)	none (no result: HSP90 refold inh, LMP1 NFkB inh, HSF-1 act, HSF1 inh)
CCOC1=C2CN(S(=O)(=O)c3ccc(C)cc3)[C@H](c3cccc4ccccc34)C[C@H]2C(C#N)(C#N)C(C#N)(C#N)C1	none (no result: HSP90 refold inh, LMP1 NFkB inh, HSF-1 act, HSF1 inh)
CCc1nc2c(OCC3COc4ccccc4O3)cccn2c1N(C)C(=O)c1ccc(OC)cc1 (stereo not given)	none (no result: HSP90 refold inh, LMP1 NFkB inh, HSF-1 act, HSF1 inh)
O=C(O)c1ccccc1OCc1ccccc1Br	none
CCOC(=O)/C(C#N)=C/c1c(Oc2cccc(C)c2)nc2ccccn2c1=O	HSP90 refold inh 29 | HSP90 confirm inactive | FLuc counter inactive
CCOc1cc(N2CCOCC2)c(OCC)cc1NC(=O)COC(=O)c1cc2ccccc2cc1O	none
